PMC12701074

What follows are substances tested against Histone H2B type 1-L (UniProt Q99880) (assay: cross-link between two proteins; cross-linking mass spectrometry).

Listed as a hit, yes:
Large ribosomal subunit protein uL18, P46777
Large ribosomal subunit protein eL6, Q02878
Small ribosomal subunit protein eS8, P62241
